Laboratory results as given in PubChem BioAssay (NCI).
Compounds without any hit were thinned out: in the full panel of roughly 83,000, 20% have a hit.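 Assay: single dose, 48 h. Readout: percent growth (0 = no net growth; negative = cell death). Active: <10.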 A number with no mark means an inactive call. Active and inactive are the calls of the source.

Tested on: BT-549 breast
Test: NCI-60 one-dose screen, 48 h (100 = growth as untreated, 0 = no growth, -100 = all killed)
Conditions: 10 µM unless noted

| Structure (SMILES) | growth |
| --- | --- |
| O=C(CSc1nc2sc3c(c2c(=O)n1-c1ccc(Cl)cc1)CCCC3)NNC(=O)Nc1cccc(C(F)(F)F)c1 | 54% |
| CCCCN1C(=O)/C(=c2\sc3n(c2=O)C2C(NN=3)N(CC)C(=O)N2CC)c2cc(Cl)ccc21 (centres undefined) | 85% |
| COc1cc(OC)c(C2C(Cl)C(=O)N2Nc2ncnc3ccccc23)cc1OC (centres undefined) | 89.6% |
| CC(=O)Oc1ccccc1C(=O)Nc1ccc(C(=O)/C=C/c2ccncc2)cc1 | 57.1% |
| COc1ccc(/C=C/C(=O)c2ccc(NC(=O)CSc3nnc(-c4ccc5nc(-c6ccc(Cl)cc6)[nH]c5c4)o3)cc2)cc1 | 85% |
| COc1cc(/C=C/C(=O)c2ccc(F)cc2)ccc1Oc1nc(NCCO)nc(N2CCOCC2)n1 | 86.3% |
| Cn1ccnc1C(=O)/C=C/c1ccc(NC(=O)Nc2ccc(Cl)cc2)cc1 | 63.6% |
| O=C(CSc1nc2sc3c(c2c(=O)n1-c1ccc(Cl)cc1)CCCC3)NNC(=O)Nc1ccc(Cl)c(C(F)(F)F)c1 | 69% |
| C#C[C@]1(O)CC[C@H]2[C@@H]3CC=C4c5sc(-c6ccc(F)cn6)nc5CC[C@]4(C)[C@H]3CC[C@@]21C | 7.85% (active) |
| CC(=NNc1ncnc2ccccc12)c1ccc(S(C)(=O)=O)cc1 | 105% |
| COc1ccc(-c2cc(C(=O)N=Nc3c(O)[nH]c4ccccc34)c3ccccc3n2)cc1OC | 113% |
| Fc1ccc(-c2cc3nc(C(Cl)Cl)nc(-c4ccc(Cl)cc4)n3n2)cc1 | 72.4% |
| CN(C)c1ccc(/C=C2\Cc3c(F)ccc(Br)c3C2=O)cc1 | 117% |
| COC(=O)C1CN(S(=O)(=O)/N=C2\NC(=O)NC2=C(Cl)Cl)C1 | 110% |
| c1ccc2c(NCCCn3ccnc3)c3oc4ccccc4c3nc2c1 | 21.6% |
| Fc1ccc(-c2nc(C(Cl)Cl)nc3cc(-c4ccccc4)nn23)cc1 | 52.3% |
| N#Cc1c(-c2ccc(F)cc2)nc2c(C#N)c(Nc3ccccc3)nn2c1N | 109% |
| C#Cc1nc(C2=C(C)C(O)CC2)cs1 (centres undefined) | 119% |
| O=C(O)CCCCCN1C(=O)/C(=C/c2ccc(O)c(O)c2)SC1=S | 101% |
| CCN1CCN(/C(=N\c2sc(-c3ccccc3)nc2-c2ccccc2)c2ccccc2)CC1 | 90.9% |

| Structure (SMILES) | growth |
| --- | --- |
| CS(=O)(=O)c1ccc(-c2nc3ccccn3c2/C=N/Nc2nc(-c3ccc(Br)cc3)cs2)cc1 | 114% |
| CS(=O)(=O)Nc1ccc(-c2nn(-c3ccc(S(C)(=O)=O)cc3)cc2/C=C/C(=O)c2ccc(NC(=O)CO[N+](=O)[O-])cc2)cc1 | 98.7% |
| Clc1ccc(-c2cn3cc(Cc4ccc(Cl)c(Cl)c4)sc3n2)cc1 | 88.9% |
| CC(O)C(NC(=O)C1CCCN1C(=O)CNC(=O)C1CC(=O)NCC(=O)NC(Cc2c[nH]c3ccccc23)C(=O)NC(Cc2ccc(O)cc2)C(=O)NCC(=O)NC(CO)C(=O)NC(CCC(N)=O)C(=O)NC(Cc2c[nH]c3ccccc23)C(=O)N1)C(=O)NCC(=O)NC(CCC(N)=O)C(=O)NC(CCCNC(=N)N)C(=O)NC(CC(=O)O)C(=O)O (centres undefined) | 115% |
| O=C(CSc1nccc(=O)[nH]1)Nc1ccc(-c2nc3ccccc3[nH]2)cc1 | 103% |
| O=c1[nH]c2ccccc2cc1CSc1ccccc1Nc1nccc(-c2ccc(C(F)(F)F)cc2)n1 | 112% |
| CCOC(=O)c1c(Nc2ccccc2)nn2c(N)c(C#N)c(-c3ccc(OC)cc3)nc12 | 52.6% |
| COc1ccc(C(=O)/C=C/c2ccc(OCc3ccc(Cl)cc3)c(OC)c2)cc1OC | 62.1% |
| CCCCCCNC(=O)Oc1ccc(/C(=C(/C)c2ccccc2)c2ccc(OCCN3CCCCCC3)cc2)cc1 | 66.7% |
| Clc1ccc2oc3c(OCCCn4ccnc4)c4ccccc4nc3c2c1 | 95.7% |
| COc1ccc(-n2c(SCC(=O)Nc3ccc(-c4nc5ccccc5[nH]4)cc3)nc3ccccc3c2=O)cc1 | -65% (active) |
| Cc1cc2nc3c4cc(Cl)ccc4n(CC(=O)NCCN(C)C)c3nc2cc1C | 88.1% |
| Cc1ccc(-c2nc(C(Cl)Cl)nc3cc(-c4ccccc4)nn23)cc1 | 53.6% |
| C[C@@H]1CN(c2ccc3ncc(C#Cc4cncc(C(=O)Nc5ccc(CN6CCN(C)CC6)c(C(F)(F)F)c5)c4)n3n2)C[C@H](C)O1 | -27.2% (active) |
| OC1CCN(CCCOc2c3ccc(Cl)cc3nc3c2oc2ccccc23)CC1 | -2.71% (active) |
| CC(C)(C)Nc1nc2c(OCCc3ccccc3)cccn2c1-c1cccc(F)c1 | 11.8% |
| COc1cc(/C=C/C(=O)c2cc(OC)c(OC)c(OC)c2)ccc1OCc1ccccc1 | 32% |
| C#Cc1nc(C2=C(C)C(OC(C)=O)/C(=N/OC(C)=O)C2)cs1 (centres undefined) | -74.3% (active) |
| COc1ccc(/C=N/NC(=O)c2[nH]c3ccc(Br)cc3c2-c2ccccc2)s1 | -15.9% (active) |
